# A number with no mark means an inactive call. Results filed as inconclusive are left out. Where a call stands in place of a potency, no number is given. Activity calls are given as the source filed them. Unless noted, calls follow the shape of the full dose curve.
# Columns and labels:
# [1] = target: Bile acid receptor (Homo sapiens) (UniProt Q96RI1); assay: qHTS assay for small molecule antagonists of farnesoid X receptor signaling (AID 588526); also: potency is read from the fitted curve at half-maximal effect
# Sequence of Bile acid receptor (Homo sapiens) (Q96RI1 whole entry, looked up): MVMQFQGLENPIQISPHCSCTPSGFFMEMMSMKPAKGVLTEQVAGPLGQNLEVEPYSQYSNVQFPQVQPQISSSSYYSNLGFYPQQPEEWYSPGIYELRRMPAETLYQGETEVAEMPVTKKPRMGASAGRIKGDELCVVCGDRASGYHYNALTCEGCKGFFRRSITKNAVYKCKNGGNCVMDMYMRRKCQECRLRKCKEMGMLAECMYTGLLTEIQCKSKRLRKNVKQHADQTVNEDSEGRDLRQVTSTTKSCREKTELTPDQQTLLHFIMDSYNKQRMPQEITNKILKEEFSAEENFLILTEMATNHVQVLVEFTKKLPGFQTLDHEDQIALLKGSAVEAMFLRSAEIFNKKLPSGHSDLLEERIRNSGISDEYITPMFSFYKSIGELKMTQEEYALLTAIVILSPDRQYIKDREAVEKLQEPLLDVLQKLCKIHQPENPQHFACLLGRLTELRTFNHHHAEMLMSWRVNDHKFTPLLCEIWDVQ
# Summary of the method: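 Concentration-response titrations were fitted to the Hill equation for half-maximal inhibition and maximal response, with data normalised to 50 uM chenodeoxycholic acid and DMSO control wells. Cells: FXR-UAS-bla HEK293T, dialyzed FBS.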
# [2] = target: Peroxisome proliferator-activated receptor gamma (Homo sapiens) (UniProt P37231); assay: qHTS assay for small molecule agonists of peroxisome proliferator-activated receptor gamma signaling (AID 588536; active = well fitted curve in the direction sought with a large enough effect in the signal ratio, with a control signal flat, not every such curve was filed as active; the % refers to the signal ratio)
# Sequence of Peroxisome proliferator-activated receptor gamma (Homo sapiens) (P37231 whole entry, looked up): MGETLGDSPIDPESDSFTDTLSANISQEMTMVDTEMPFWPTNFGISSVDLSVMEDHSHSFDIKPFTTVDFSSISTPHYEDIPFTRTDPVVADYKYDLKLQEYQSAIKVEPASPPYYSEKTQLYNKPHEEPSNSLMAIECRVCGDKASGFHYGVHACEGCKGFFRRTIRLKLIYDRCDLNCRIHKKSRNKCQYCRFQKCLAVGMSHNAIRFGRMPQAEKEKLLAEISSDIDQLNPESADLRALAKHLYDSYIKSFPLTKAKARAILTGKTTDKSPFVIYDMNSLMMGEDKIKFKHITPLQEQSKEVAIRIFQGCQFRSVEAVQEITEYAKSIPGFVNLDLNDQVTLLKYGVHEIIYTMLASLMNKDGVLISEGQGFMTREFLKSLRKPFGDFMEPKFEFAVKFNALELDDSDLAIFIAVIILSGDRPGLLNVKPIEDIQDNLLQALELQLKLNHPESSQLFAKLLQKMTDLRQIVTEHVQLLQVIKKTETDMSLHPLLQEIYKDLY
# Summary of the method: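 PPAR-gamma-UAS-bla HEK293 cells in medium with 1% charcoal/dextran-treated FBS were exposed to compounds for 16 h at 37 C. Beta-lactamase activity was read with CCF4 substrate (405 nm excitation, 460/530 nm emission).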
# [3] = target: Peroxisome proliferator-activated receptor gamma (Homo sapiens) (UniProt P37231); assay: qHTS assay for small molecule antagonists of peroxisome proliferator-activated receptor gamma signaling (AID 588537; active = well fitted inhibition curve with a large enough effect in the signal ratio, with a control signal flat, not every such curve was filed as active; the % refers to the signal ratio; also: potency is read from the fitted curve at half-maximal effect)
# Summary of the method: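 PPAR-gamma-UAS-bla HEK293 cells (3000/well, 1% charcoal/dextran-stripped FBS) were preincubated 6-6.5 h at 37 C, given titrated compounds, then stimulated with 50 nM rosiglitazone for 16 h. Beta-lactamase activity was read with CCF4 dye; IC50 came from Hill fits.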
# [4] = target: Thyroid hormone receptor beta (Homo sapiens) (UniProt P10828); assay: qHTS assay for small molecule antagonists of thyroid hormone receptor beta signaling (AID 588547; active = well fitted inhibition curve with a large enough effect in the signal ratio, with a control signal flat, not every such curve was filed as active; the % refers to the signal ratio;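 also: cells stimulated with 0.4 nM T3 agonist during compound exposure; series mostly up to about 77 µM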); conditions: TR-UAS-bla HEK293, beta-lactamase ratio, antagonist mode, 18 h
# Sequence of Thyroid hormone receptor beta (Homo sapiens) (P10828 whole entry, looked up): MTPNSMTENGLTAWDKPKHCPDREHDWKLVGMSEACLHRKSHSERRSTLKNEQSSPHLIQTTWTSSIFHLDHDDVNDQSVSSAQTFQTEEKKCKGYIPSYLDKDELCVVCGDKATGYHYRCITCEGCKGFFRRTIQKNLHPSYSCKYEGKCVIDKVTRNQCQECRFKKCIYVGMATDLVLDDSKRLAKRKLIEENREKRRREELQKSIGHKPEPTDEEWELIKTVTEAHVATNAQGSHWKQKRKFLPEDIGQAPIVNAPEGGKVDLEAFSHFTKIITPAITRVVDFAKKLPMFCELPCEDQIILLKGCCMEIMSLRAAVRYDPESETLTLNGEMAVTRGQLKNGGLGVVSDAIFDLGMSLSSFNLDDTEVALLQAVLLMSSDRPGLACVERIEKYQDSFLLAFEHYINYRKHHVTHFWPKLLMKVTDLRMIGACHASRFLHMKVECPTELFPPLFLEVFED
# Summary of the method: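 TR-UAS-bla GripTite HEK293 cells in 2% charcoal/dextran FBS medium were preincubated 4 h at 37 C, given compound (0.59 nM to 92 uM) plus 0.4 nM T3 (final) for 18 h, then CCF4 for 2 h at RT; Hill fit gave IC50.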
# [5] = target: Androgen receptor (Homo sapiens) (UniProt P10275); assay: qHTS assay for small molecule agonists of androgen receptor signaling (AID 588515; active = well fitted curve in the direction sought with a large enough effect in the signal ratio, with a control signal flat; the % refers to the signal ratio); conditions: AR-UAS-bla HEK293, beta-lactamase ratio, agonist 16 h; stronger effect = higher value
# Sequence of Androgen receptor (Homo sapiens) (P10275 whole entry, looked up): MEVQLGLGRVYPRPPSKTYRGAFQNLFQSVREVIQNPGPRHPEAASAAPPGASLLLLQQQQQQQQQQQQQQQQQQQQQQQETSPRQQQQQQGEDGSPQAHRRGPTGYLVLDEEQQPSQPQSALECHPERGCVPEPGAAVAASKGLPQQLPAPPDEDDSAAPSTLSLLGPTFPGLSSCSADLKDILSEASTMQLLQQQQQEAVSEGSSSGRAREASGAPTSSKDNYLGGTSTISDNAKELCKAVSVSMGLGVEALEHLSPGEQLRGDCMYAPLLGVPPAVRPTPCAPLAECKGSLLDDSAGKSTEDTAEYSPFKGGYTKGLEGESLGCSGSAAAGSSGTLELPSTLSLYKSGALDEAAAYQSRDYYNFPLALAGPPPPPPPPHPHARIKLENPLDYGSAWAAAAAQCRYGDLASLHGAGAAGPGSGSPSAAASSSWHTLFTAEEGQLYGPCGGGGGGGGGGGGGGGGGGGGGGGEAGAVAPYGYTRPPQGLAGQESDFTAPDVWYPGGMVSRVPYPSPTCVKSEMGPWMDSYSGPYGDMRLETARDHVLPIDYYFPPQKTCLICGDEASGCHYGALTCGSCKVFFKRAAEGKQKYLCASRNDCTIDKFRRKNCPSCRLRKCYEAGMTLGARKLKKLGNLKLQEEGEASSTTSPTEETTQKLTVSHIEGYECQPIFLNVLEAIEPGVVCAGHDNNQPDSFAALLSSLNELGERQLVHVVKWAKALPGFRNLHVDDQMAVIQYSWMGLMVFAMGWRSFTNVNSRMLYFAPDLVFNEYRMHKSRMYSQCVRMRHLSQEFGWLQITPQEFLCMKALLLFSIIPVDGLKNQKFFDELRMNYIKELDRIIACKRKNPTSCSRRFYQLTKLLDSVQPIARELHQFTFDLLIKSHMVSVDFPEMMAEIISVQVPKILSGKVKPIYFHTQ
# Summary of the method: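 EC50 and efficacy came from Hill fits of titrations (up to 92 uM) normalized to 30 nM R1881 as 100% and DMSO as 0%. Compound exposure was 16 h at 37 C on AR-UAS-bla HEK293 cells, with a 405/460/530 nm CCF4 fluorescence read.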
# [6] = qHTS assay for small molecule activators of the human pregnane X receptor (PXR) signaling pathway (AID 720659; call rule not given here)
# [7] = target: Glucocorticoid receptor (Homo sapiens) (UniProt P04150); assay: qHTS assay for small molecule agonists of glucocorticoid receptor signaling (AID 588532; active = well fitted curve in the direction sought with a large enough effect in the signal ratio, with a control signal flat; the % refers to the signal ratio); conditions: HeLa MMTV-bla, beta-lactamase ratio, agonist, 18 h; activation: stronger effect = higher value, percent of dexamethasone control, DMSO zero
# Sequence of Glucocorticoid receptor (Homo sapiens) (P04150 whole entry, looked up): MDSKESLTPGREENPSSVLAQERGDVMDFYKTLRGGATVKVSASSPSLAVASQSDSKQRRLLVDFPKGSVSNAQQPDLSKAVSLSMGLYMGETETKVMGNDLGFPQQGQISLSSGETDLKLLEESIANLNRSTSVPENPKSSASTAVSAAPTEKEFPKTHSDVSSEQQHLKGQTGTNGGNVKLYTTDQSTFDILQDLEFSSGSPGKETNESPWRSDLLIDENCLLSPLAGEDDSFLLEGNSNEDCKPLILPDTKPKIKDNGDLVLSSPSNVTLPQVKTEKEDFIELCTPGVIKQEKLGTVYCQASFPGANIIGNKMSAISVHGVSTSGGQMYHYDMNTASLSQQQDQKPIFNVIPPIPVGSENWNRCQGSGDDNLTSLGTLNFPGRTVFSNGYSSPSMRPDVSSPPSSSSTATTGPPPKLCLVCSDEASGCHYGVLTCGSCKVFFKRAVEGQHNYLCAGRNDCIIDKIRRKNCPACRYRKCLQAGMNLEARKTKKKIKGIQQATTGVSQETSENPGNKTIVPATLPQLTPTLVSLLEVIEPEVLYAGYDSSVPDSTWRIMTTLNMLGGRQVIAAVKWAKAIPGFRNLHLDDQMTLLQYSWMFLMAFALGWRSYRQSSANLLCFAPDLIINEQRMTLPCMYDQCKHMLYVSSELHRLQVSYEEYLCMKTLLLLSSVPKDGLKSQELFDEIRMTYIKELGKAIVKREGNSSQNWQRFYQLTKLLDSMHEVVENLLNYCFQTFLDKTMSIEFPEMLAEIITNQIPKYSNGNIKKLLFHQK
# Summary of the method: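 MMTV-bla HeLa, beta-lactamase reporter; medium with 1% charcoal/dextran-stripped FBS; cpds up to 92 uM, 18 h, 37 C; CCF4 readout 460/530 nm; Hill fit → EC50, efficacy vs 0.1 uM dexamethasone = 100%.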
# [8] = target: Glucocorticoid receptor (Homo sapiens) (UniProt P04150); assay: qHTS assay for small molecule antagonists of glucocorticoid receptor signaling (AID 588533; active = well fitted inhibition curve with a large enough effect in the signal ratio, with a control signal flat, not every such curve was filed as active; the % refers to the signal ratio;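 also: cells stimulated with 2 nM dexamethasone as agonist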; also: potency is read from the fitted curve at half-maximal effect)
# Summary of the method: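 Antagonist-mode qHTS: compound titrations added to GRE-bla HeLa cells, then dexamethasone 2 nM final; 18 h, 37 C. CCF4 FRET fluorescence normalized to dexamethasone and DMSO; IC50 from Hill fit.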
# [9] = qHTS assay for small molecule agonists of the antioxidant response element (ARE) signaling pathway (AID 651741; active = well fitted activation curve with a large enough effect in the signal ratio; the % refers to the signal ratio; also: potency is read from the fitted curve at half-maximal effect)
# Summary of the method: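 ARE-bla HepG2 cells (beta-lactamase reporter under ARE control) were plated at 2,000 cells/well, preincubated 5 h at 37 C/5% CO2, then treated with DMSO-dissolved compounds for 16 h at 37 C; LiveBLAzer B/G FRET substrate added, fluorescence read after 2 h at room temperature.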
# [10] = target: Androgen receptor (Homo sapiens) (UniProt P10275); assay: qHTS assay for small molecule antagonists of androgen receptor signaling (AID 588516; active = well fitted curve in the direction sought with a large enough effect in the signal ratio, with a control signal flat, not every such curve was filed as active; the % refers to the signal ratio)
# Summary of the method: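 Antagonist mode: inhibition of R1881-stimulated (10 nM final) bla reporter in GeneBLAzer AR HEK 293 cells, 16 h at 37C, compounds titrated. IC50 and efficacy from Hill-equation fits of 405/460–530 nm FRET ratios.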
# [11] = qHTS assay for small molecule disruptors of the mitochondrial membrane potential - 1 hr assay (AID 651754); also: potency is read from the fitted curve at half-maximal effect; nearly all actives have a fitted effect of over 35% in size
# Summary of the method: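 Steps: seed HepG2 cells and let attach overnight; pin-transfer compound or vehicle; incubate 1 hr at 37C; add Mito-MPS dye for 30 min; read two-channel fluorescence for monomer and aggregate forms.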
smiles,measurement,setting,value
COc1cccc(C(=O)NN(C(=O)c2cc(C)cc(C)c2)C(C)(C)C)c1C,Potency,[1],inactive
same,Potency,[2],inactive
same,Potency,[3],inactive
same,activity change % (negative = inhibition),[4],-4.61%
CCNS(=O)(=O)C(F)(F)C(F)(F)C(F)(F)C(F)(F)C(F)(F)C(F)(F)C(F)(F)C(F)(F)F,activation,[5],7.01%
same,Potency,[2],inactive
same,Potency,[3],inactive
same,activity change % (negative = inhibition),[4],23.1%
same,outcome,[6],inactive
CCCSP(=O)(OCC)Oc1ccc(Br)cc1Cl (stereo unspecified),Potency,[1],inactive
same,Potency,[2],inactive
same,activity change % (negative = inhibition),[4],3.3%
same,outcome,[6],inactive
Cc1cc(C2CC2)nc(Nc2ccccc2)n1,Potency,[1],inactive
same,Potency,[2],inactive
same,Potency,[3],inactive
same,activity change % (negative = inhibition),[4],-20%
FC(F)C(F)(F)OCC(Cn1cncn1)c1ccc(Cl)cc1Cl (stereo unspecified),Potency,[1],inactive
same,activation,[7],3.91%
same,Potency,[2],inactive
same,activity change % (negative = inhibition),[4],-17.9%
CCC(CC)Nc1c([N+](=O)[O-])cc(C)c(C)c1[N+](=O)[O-],Potency,[1],inactive
same,activation,[7],-2.05%
same,Potency,[8],inactive
same,Potency,[2],inactive
same,Potency,[3],inactive
same,activity change % (negative = inhibition),[4],-5.09%
same,Potency,[9],27.3 µM (active)
Cc1nn(-c2cc(NS(C)(=O)=O)c(Cl)cc2Cl)c(=O)n1C(F)F,activation,[5],-3.3%
same,Potency,[2],inactive
same,Potency,[3],inactive
same,Potency,[9],inactive
CCN(CC)C(=O)SCc1ccc(Cl)cc1,Potency,[1],inactive
same,activation,[7],-4.08%
same,Potency,[8],inactive
same,Potency,[2],inactive
same,activity change % (negative = inhibition),[4],12%
O=C(NC(=O)c1c(F)cccc1F)Nc1cc(Cl)c(OC(F)(F)C(F)C(F)(F)F)c(Cl)c1F (stereo unspecified),activation,[5],-3.76%
same,Potency,[2],inactive
same,Potency,[3],inactive
same,activity change % (negative = inhibition),[4],12.6%
same,Potency,[9],30.6 µM (active)
CCOC(=O)COc1cc(-c2nn(C)c(OC(F)F)c2Cl)c(F)cc1Cl,Potency,[10],inactive
same,activation,[7],-3.65%
same,activity change % (negative = inhibition),[4],7.86%
same,Potency,[9],17.2 µM (active)
CS(=O)(=O)NC(=O)c1cc(Oc2ccc(C(F)(F)F)cc2Cl)ccc1[N+](=O)[O-],Potency,[1],inactive
same,Potency,[2],inactive
same,activity change % (negative = inhibition),[4],-8.1%
same,outcome,[6],inactive
CCC(C)(c1ccc(O)cc1)c1ccc(O)cc1,Potency,[1],inactive
same,Potency,[2],inactive
same,Potency,[3],inactive
same,activity change % (negative = inhibition),[4],5.47%
same,Potency,[9],54.5 µM (active)
COC(=O)c1ccccc1S(=O)(=O)NC(=O)Nc1nc(C)nc(OC)n1,Potency,[1],inactive
CCNc1nc(NC(C)C)nc(SC)n1,activation,[5],-1.4%
same,Potency,[2],inactive
same,Potency,[3],inactive
same,activity change % (negative = inhibition),[4],5.24%
same,Potency,[9],inactive
CC(C)COP(=O)(OCC(C)C)OCC(C)C,Potency,[1],inactive
same,Potency,[2],inactive
same,Potency,[3],inactive
same,activity change % (negative = inhibition),[4],-6.4%
same,outcome,[6],inactive
COP(=O)(OC)Oc1nc(Cl)c(Cl)cc1Cl,Potency,[10],inactive
same,Potency,[1],inactive
same,activity change % (negative = inhibition),[4],-14.5%
same,outcome,[6],inactive
CCOP(=O)(OCC)Oc1cc(C)nc(C(C)C)n1,Potency,[1],inactive
same,activation,[7],20.3%
same,Potency,[3],inactive
same,outcome,[6],inactive
c1ccc2c(c1)[nH]c1ccccc12,activation,[5],0.372%
same,Potency,[11],59.6 µM (active)
O=C(O)c1c(Cl)ccc2cc(Cl)cnc12,Potency,[1],inactive
same,activation,[7],3.46%
same,Potency,[8],inactive
same,Potency,[2],inactive
same,Potency,[9],inactive
same,outcome,[6],inactive
CC(Oc1cccc(Cl)c1)C(=O)O (stereo unspecified),Potency,[1],inactive
same,activation,[7],-9.84%
same,Potency,[8],inactive
same,Potency,[2],inactive
same,activity change % (negative = inhibition),[4],10.2%
same,Potency,[9],inactive
same,outcome,[6],inactive
Cc1nc(N(C)C)nc(OC(=O)N(C)C)c1C,Potency,[1],inactive
same,Potency,[8],inactive
same,Potency,[2],inactive
same,Potency,[3],inactive
same,activity change % (negative = inhibition),[4],-14.4%
same,Potency,[9],inactive
same,outcome,[6],inactive
CNc1cnn(-c2cccc(C(F)(F)F)c2)c(=O)c1Cl,Potency,[1],inactive
same,activation,[7],-4.87%
same,activity change % (negative = inhibition),[4],8.76%
CO/N=C(/C1=NOCCO1)c1ccccc1Oc1ncnc(Oc2ccccc2Cl)c1F,Potency,[1],35.5 µM (active)
same,activation,[7],-11.9%
same,Potency,[3],25.1 µM (active)
same,outcome,[6],inactive
O=[N+]([O-])c1cc(C(F)(F)F)c(Cl)c([N+](=O)[O-])c1Nc1ncc(C(F)(F)F)cc1Cl,Potency,[1],25.1 µM (active)
same,outcome,[6],inactive
C[Si](Cn1cncn1)(c1ccc(F)cc1)c1ccc(F)cc1,Potency,[1],22.4 µM (active)
same,Potency,[3],inactive
C=CC(=O)OCC(CC)(COC(=O)C=C)COC(=O)C=C,activation,[5],-16.7%
same,Potency,[8],44.7 µM (active)
same,Potency,[9],34.4 µM (active)
COC(=O)C(C)Oc1ccc(Oc2ccc(Cl)cc2Cl)cc1 (stereo unspecified),Potency,[1],inactive
same,activation,[7],-5.37%
same,activity change % (negative = inhibition),[4],8.67%
same,outcome,[6],inactive
O=[N+]([O-])c1ccc(Nc2ccccc2)cc1,Potency,[1],inactive
same,activation,[7],-0.43%
same,Potency,[8],inactive
same,activity change % (negative = inhibition),[4],-15.7%
same,Potency,[9],48.6 µM (active)
CCCCCCCCCCCCC1=C(OC(C)=O)C(=O)c2ccccc2C1=O,activation,[5],-4.72%
same,activation,[7],-3.65%
same,outcome,[6],inactive
C[N+]1(C)CCCCC1,activation,[5],4.04%
same,Potency,[2],inactive
same,Potency,[3],inactive
same,activity change % (negative = inhibition),[4],2.54%
same,outcome,[6],inactive
COC(C)(C)CCC[C@H](C)C/C=C/C(C)=C/C(=O)OC(C)C,activation,[5],-8.45%
same,activity change % (negative = inhibition),[4],-10.3%
same,Potency,[9],68.6 µM (active)
CC(O)CN(CC(C)O)CC(C)O (stereo unspecified),Potency,[1],inactive
same,activation,[7],4.4%
same,Potency,[8],inactive
same,activity change % (negative = inhibition),[4],25%
same,Potency,[9],54.5 µM (active)
same,outcome,[6],inactive

# Source: PubChem BioAssay (NCATS)
